# Laboratory results: PubChem BioAssay
# The source made the active and inactive calls.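 Rule for the calls, unless noted: active = fluorescence slope higher than the sample average by over 3 SD (cut at about -0.22 in these data, passing the limit was not always enough); inactive = the rest.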
# Key:
# [1] = inhibitors of TNFa-induced NFkB p65 translocation, primary screen, imaging, HUVEC, MLSMR starter and 10KST1 sets (AID 438;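 active = inhibition above 20% together with a positive visual image hit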;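 note: compound added about 3h40 before a 20 min TNFalpha stimulation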;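 for inhibition: signal is the nuclear over cytoplasmic p65 intensity ratio per well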); conditions: HUVEC TNFa-induced p65 nuclear translocation; cell count: measured here: nuclei count (cytotoxicity indicator), at 2.08 µM; inhibition: at 2 µM, stronger effect = higher value, 0% TNFa-plus-vehicle, 100% no-TNFa wells
# [2] = reduction of polyQ htt aggregates in cells – imaging, exon1htt(103Q)mCFP cells, high-content imaging, primary screen (AID 483;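 active = visual image review flags a hit and inhibition of aggregation exceeds 20%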;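 note: compound exposure lasted 3 days before fixation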;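 for nuclei count: percent of the per-plate median nuclei count of sample wells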); conditions: exon1htt(103Q)mCFP cell line, aggregate imaging, at 2 µM; inhibition of aggregation: stronger effect = higher value; nuclei count: measured here: cell count, toxicity
# [3] = endothelial E-selectin expression blockers – imaging, HUVEC, immunofluorescence, MLSMR starter and 10KST1 sets, primary screen (AID 487;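 active = visually confirmed hit in the image check and inhibition above 20%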;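 for inhibition: signal is fraction of cell area covered by stained E-selectin grains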;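 for nuclei count: 100% = median nuclei count of all wells on the same plate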); conditions: HUVEC TNFalpha-induced E-selectin immunofluorescence imaging, at 2 µM; inhibition: stronger effect = higher value; nuclei count: measured here: cell number, toxicity
# [4] = target: Voltage-gated potassium channel subunit beta-2 (Rattus norvegicus) (UniProt P62483); experiment: inhibitors of rat Kvbeta2 reductase activity – biochemical, NADPH fluorescence, primary screen (AID 622); conditions: recombinant KvBeta, 4-cyanobenzaldehyde reduction, at 10 µM, stronger effect = higher value;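 note: slope of raw intensity against log time taken from 70 to 1610 s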
# [5] = target: Voltage-gated potassium channel subunit beta-2 (Rattus norvegicus) (UniProt P62483); experiment: enhancers of rat Kvbeta2 NADPH turnover – biochemical, NADPH fluorescence, primary screen (AID 623;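 active = NADPH fluorescence slope more negative than the mean of all samples by about 3 SD, 99.7% confidence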;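 note: fluorescence intensity change per second fitted from 20 to 320 s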); conditions: Recombinant KvBeta, NADPH fluorescence decrease slope, 10 min; at 10 µM; stronger effect = lower value
# [6] = target: Muscarinic acetylcholine receptor M4 (Homo sapiens) (UniProt P08173); experiment: M4-linked GIRK flux change, two-sided – cell-based, HEK293 M4/GIRK, thallium flux, BTC-AM, M4 allosteric agonist project, primary screen (AID 625;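 active = fluorescence slope after compound addition differing from the mean of all tested samples at 99.7% confidence, mostly higher but some lower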;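 note: thallium influx through GIRK channels coupled to M4 in HEK293 cells with BTC-AM dye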); conditions: at 10 µM, actives lie on both sides
# [7] = blockers of RIG-like receptor reporter activation – cell-based, Sendai virus stimulus, luciferase, 10K MLSCN set, TLR/RLR signaling modifier project, primary screen (AID 602276;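 active = inhibition at or above 50% at 10 µM; inactive = inhibition below 50%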;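 note: firefly luciferase from ISG56 promoter only with Renilla not read in this screen; 0% = Sendai virus plus DMSO and 100% = medium plus DMSO without virus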); conditions: HEK293 RL24 IRF3 luciferase reporter, at 10 µM, stronger effect = higher value
# [8] = TLR3 IRF3 reporter activation blockers – cell-based, poly I:C stimulus, luciferase, 10K MLSCN set, primary screen (AID 602277;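 active = inhibition of the reporter signal at or above 50%; inactive = inhibition below 50%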); conditions: HEK293-TLR3 RL24 IRF3 luciferase reporter, at 10 µM, stronger effect = higher value
# [9] = target: Alpha-2C adrenergic receptor (Homo sapiens) (UniProt P18825); experiment: compounds altering alpha2C-coupled GIRK flux – cell-based, HEK293 alpha2C/GIRK1/2, thallium flux, primary screen (AID 624;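 active = fluorescence slope after compound addition differing from the mean of all screened samples at 99.7% confidence, in either direction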;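 note: slope of fluorescence ratio to pre-addition baseline per second over 15 to 24 s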); conditions: thallium flux BTC fluorescence, at 10 µM, actives lie on both sides
# [10] = Primary imaging screen for DUSP6 inhibitors that restore phospho-Erk in transfected HeLa cells, chemical complementation (AID 609;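 active = compounds giving at least 50% inhibition in the cell-based MKP-3 phosphatase rescue imaging test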;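 for inhibition: phospho-Erk level distribution per well compared with pooled transfected vehicle control wells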); conditions: HeLa MKP-3 transfected, phospho-Erk imaging KS statistic, at 10 µM, cells stimulated with TPA for 15 min
# [11] = target: Dual specificity protein phosphatase 6 (Homo sapiens) (UniProt Q16828); experiment: as above; conditions: HeLa MKP-3 transfected, phospho-Erk imaging KS statistic; at 10 µM; stronger effect = higher value; cells stimulated with TPA for 15 min
# [12] = measured here: cell density z-score
# [13] = measured here: nuclear c-Myc green intensity z-score
# [14] = measured here: nuclear pErk red intensity z-score, stronger effect = higher value
# Sequence of Muscarinic acetylcholine receptor M4 (Homo sapiens) (P08173 whole entry, looked up): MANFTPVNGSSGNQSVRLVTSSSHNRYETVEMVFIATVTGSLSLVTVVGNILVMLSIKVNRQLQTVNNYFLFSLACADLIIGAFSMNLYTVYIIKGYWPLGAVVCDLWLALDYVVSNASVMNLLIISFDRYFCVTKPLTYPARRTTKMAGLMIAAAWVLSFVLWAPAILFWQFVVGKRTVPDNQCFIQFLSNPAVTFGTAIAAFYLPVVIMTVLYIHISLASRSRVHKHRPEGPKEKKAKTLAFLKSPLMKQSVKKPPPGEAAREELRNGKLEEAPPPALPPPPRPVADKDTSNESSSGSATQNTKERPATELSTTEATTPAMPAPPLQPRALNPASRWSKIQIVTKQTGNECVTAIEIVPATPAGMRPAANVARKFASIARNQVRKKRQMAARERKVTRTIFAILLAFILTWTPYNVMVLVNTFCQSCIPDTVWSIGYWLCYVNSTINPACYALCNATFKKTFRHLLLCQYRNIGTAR
# Sequence of Alpha-2C adrenergic receptor (Homo sapiens) (P18825 whole entry, looked up): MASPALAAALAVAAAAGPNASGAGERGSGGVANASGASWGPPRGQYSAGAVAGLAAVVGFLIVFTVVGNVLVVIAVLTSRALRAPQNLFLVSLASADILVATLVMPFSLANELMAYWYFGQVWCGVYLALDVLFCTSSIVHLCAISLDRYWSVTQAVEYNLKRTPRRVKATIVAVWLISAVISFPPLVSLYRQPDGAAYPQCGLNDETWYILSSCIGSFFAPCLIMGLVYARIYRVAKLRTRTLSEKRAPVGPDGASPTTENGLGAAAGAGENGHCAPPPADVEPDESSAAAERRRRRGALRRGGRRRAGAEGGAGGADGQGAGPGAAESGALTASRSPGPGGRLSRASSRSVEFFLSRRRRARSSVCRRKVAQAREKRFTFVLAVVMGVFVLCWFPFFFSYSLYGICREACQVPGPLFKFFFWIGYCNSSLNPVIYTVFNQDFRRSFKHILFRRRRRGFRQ
# Sequence of Voltage-gated potassium channel subunit beta-2 (Rattus norvegicus) (P62483 whole entry, looked up): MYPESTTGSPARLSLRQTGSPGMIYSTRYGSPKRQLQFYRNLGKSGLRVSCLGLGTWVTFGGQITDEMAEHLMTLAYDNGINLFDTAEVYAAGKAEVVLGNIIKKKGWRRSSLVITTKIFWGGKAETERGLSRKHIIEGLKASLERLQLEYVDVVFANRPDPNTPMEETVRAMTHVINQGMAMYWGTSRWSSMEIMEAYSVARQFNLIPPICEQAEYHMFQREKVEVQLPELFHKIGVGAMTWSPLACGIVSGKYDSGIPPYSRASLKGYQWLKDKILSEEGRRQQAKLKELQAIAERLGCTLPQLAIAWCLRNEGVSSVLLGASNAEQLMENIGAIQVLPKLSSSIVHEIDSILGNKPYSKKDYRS
# Sequence of Dual specificity protein phosphatase 6 (Homo sapiens) (Q16828 whole entry, looked up): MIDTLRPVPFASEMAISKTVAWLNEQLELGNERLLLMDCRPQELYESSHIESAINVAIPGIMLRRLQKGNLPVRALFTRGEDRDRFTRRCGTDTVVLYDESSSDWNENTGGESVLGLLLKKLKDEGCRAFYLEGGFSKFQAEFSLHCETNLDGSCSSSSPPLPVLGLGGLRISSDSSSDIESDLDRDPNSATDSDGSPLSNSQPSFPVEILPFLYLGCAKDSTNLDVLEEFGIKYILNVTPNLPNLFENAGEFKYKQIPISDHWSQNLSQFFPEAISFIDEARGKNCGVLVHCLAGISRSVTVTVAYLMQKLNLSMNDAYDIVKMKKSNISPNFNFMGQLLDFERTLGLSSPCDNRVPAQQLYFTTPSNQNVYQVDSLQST
Compound,cell count [1],inhibition [1],inhibition of aggregation [2],nuclei count [2],inhibition [3],nuclei count [3],fluorescence slope [4],NADPH fluorescence slope [5],fluorescence slope [6],inhibition [7],inhibition [8],slope [9],"z-score [10, 12]","z-score [10, 13]","z-score [10, 14]",inhibition [11]
O=C(O)c1[nH]nc2c1COc1ccccc1-2,308,13.1% (inactive),-9.9% (inactive),97%,14.8% (inactive),102%,-0.551 (inactive),-0.000118 (inactive),0.00437 (inactive),14.5% (inactive),22.3% (inactive),–,–,–,–,–
Cc1cccc(OCC(=O)Nc2ccccc2N2CCN(C(=O)C(C)C)CC2)c1C,232,-21.4% (inactive),6% (inactive),73.8%,-26.3% (inactive),68.6%,-0.585 (inactive),-2.3e-05 (inactive),0.00511 (inactive),15.5% (inactive),25.9% (inactive),–,–,–,–,–
CC(=O)CC(=O)Nc1ccccc1NC(C)=O,470,6.5% (inactive),-2.9% (inactive),108%,-17.4% (inactive),110%,-0.579 (inactive),-2.4e-05 (inactive),0.00558 (inactive),14.2% (inactive),15% (inactive),–,–,–,–,–
C=C(c1ccc(O)cc1)c1ccc(O)cc1,447,-0.5% (inactive),-1.6% (inactive),123%,-75% (inactive),205%,-0.37 (inactive),1.7e-05 (inactive),0.00598 (inactive),13.9% (inactive),16.6% (inactive),–,–,–,–,–
CCOCCCNC(=O)C1CCN(C(=O)Nc2ccc(Cl)cc2)CC1,437,-5% (inactive),-2.7% (inactive),106%,-40.5% (inactive),90.7%,-0.324 (inactive),-6.3e-05 (inactive),0.00707 (inactive),10.2% (inactive),21.5% (inactive),–,–,–,–,–
CCOCCCNC(=O)CCNS(=O)(=O)c1ccc(C)cc1,547,-15% (inactive),-10.7% (inactive),90.3%,–,–,-0.411 (inactive),-3.1e-05 (inactive),–,-17.9% (inactive),22.8% (inactive),0.00305 (inactive),–,–,–,–
O=C(c1ccc(Cl)cc1)C1CCN(C(=O)NC2CCCCC2)CC1,456,-15% (inactive),13.9% (inactive),86.5%,-37.3% (inactive),104%,-0.541 (inactive),-1.3e-05 (inactive),0.00452 (inactive),4.14% (inactive),-12.4% (inactive),–,–,–,–,–
Cc1cc(NC(=O)COc2ncnc3sc(C)c(C)c23)no1,418,1.3% (inactive),-2.1% (inactive),100%,–,153%,-0.568 (inactive),-2.9e-05 (inactive),0.00692 (inactive),21% (inactive),21.4% (inactive),–,–,–,–,–
COc1ccc(OCc2nc(N)nc(Nc3cccc(C)c3C)n2)cc1,369,3.3% (inactive),-10.8% (inactive),102%,–,–,-0.446 (inactive),-1e-06 (inactive),–,4.49% (inactive),29% (inactive),0.00333 (inactive),–,–,–,–
COc1cc(Cn2c(C(=O)O)cc3sccc32)cc(OC)c1OC,434,8.6% (inactive),2.5% (inactive),98.8%,–,140%,-0.562 (inactive),-0.000122 (inactive),0.00343 (inactive),14.9% (inactive),20.9% (inactive),–,–,–,–,–
CCCCc1oc2ccccc2c1C(=O)c1cc(I)c(OCCN(CC)CC)c(I)c1,651,-9% (inactive),–,–,-235% (inactive),136%,-0.467 (inactive),-4.3e-05 (inactive),–,9.88% (inactive),43.5% (inactive),0.00817 (inactive),0.542,-0.674,0.954,5.42% (inactive)
N=c1c(C(=O)NCc2ccc(F)cc2)cc2c(=O)n3ccccc3nc2n1CCCN1CCOCC1,537,4.4% (inactive),-26.3% (inactive),102%,-45.8% (inactive),122%,-0.374 (inactive),-1e-05 (inactive),–,–,69.7% (active),0.00357 (inactive),–,–,–,–
COc1cccc(C(=O)Nc2cnc(NC(=O)c3ccco3)cc2C)c1,463,12.5% (inactive),-2.9% (inactive),98.1%,–,119%,-0.567 (inactive),-5.3e-05 (inactive),0.00623 (inactive),5.68% (inactive),-23.5% (inactive),–,–,–,–,–
O=C1CC(=O)N(Cc2cccs2)C(=O)N1,336,4.7% (inactive),12.5% (inactive),98.3%,–,116%,-0.632 (inactive),5.3e-05 (inactive),0.00466 (inactive),1.08% (inactive),6.01% (inactive),–,–,–,–,–
Cc1cnc(C(=O)NCCc2ccc(S(=O)(=O)NC(=O)NC3CCCCC3)cc2)cn1,609,0.1% (inactive),–,–,-102% (inactive),134%,-0.474 (inactive),8e-06 (inactive),–,12.9% (inactive),21.2% (inactive),0.0053 (inactive),-0.283,0.557,-0.42,12.4% (inactive)
